Test results from PubChem BioAssay.
Inconclusive results are not listed. Activity calls are given as the source filed them. Unless noted, the limit is not given here; nearly all actives have AC50 up to about 26 µM.

What was measured:
[1] = growth inhibition of DIPG glioma cells, dose response, cell-based, SU-DIPG-XVII, MIPE5.0, CellTiter-Glo, qHTS (AID 1347060); conditions: SU-DIPG-XVII viability, CellTiter-Glo ATP luminescence;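 as to AC50: cells exposed to compound for 48 hours before viability readout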
[2] = growth inhibition of DIPG glioma cells, dose response, cell-based, SU-DIPG-XIII, MIPE5.0, CellTiter-Glo, qHTS (AID 1347064; cut-off not given, nearly all actives have AC50 up to about 23 µM;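 as to AC50: cells exposed to compound for 48 hours before the viability read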); conditions: SU-DIPG-XIII viability, CellTiter-Glo ATP luminescence
[3] = viability loss in pontine glioma line – cell-based, SU-DIPG-XXV, MIPE5.0, CellTiter-Glo, qHTS, dose response (AID 1347065); conditions: CellTiter-Glo ATP luminescence;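 also: cells exposed to compound for 48 hours before ATP readout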
[4] = SU-DIPG-XXV glioma cell viability, MIPE5.0 library, qHTS (AID 1347068; cut-off not given, nearly all actives have IC50 up to about 30 µM;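 as to IC50: cells exposed to compound for 48 hours before viability readout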)
[5] = sensitizers of A549 cells to miR-34 induction, primary screen, imaging, A549 dox-inducible miR-34, nuclei and caspase counts (AID 1347080;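 active = compounds whose cell count with miR-34 switched on is under 0.7 times the count with it off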); conditions: A549 miR-34 inducible, Hoechst nuclei count, 48 h
[6] = survival rescue of mitochondrial mutant cells in low glucose, primary screen, MELAS cybrids, Rieske KO mouse fibroblasts, CellTiter-Glo (AID 1508586;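 active = mean z-score across replicates of 1.96 or higher in either the MELAS or the Rieske mutant cell line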;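 also: z relative to plate mean and SD of compound and empty wells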)
[7] = JHH-DIPG-1 glioma cell viability, MIPE5.0 library, CellTiter-Glo luminescence, qHTS (AID 1347067); conditions: JHH-DIPG-1 glioma viability, CellTiter-Glo ATP luminescence;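 also: cells exposed to compound for 48 hours before readout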
[8] = phospholipid biosynthesis inhibitors in animal cells, primary screen, cell-based, LOPAC library, screen 4 (AID 1347384; call rule not given here); conditions: phospholipid biosynthesis inhibition screen, at 10 µM
[9] = stronger effect = lower value, cell number ratio, induced over uninduced
[10] = measured here: relative caspase fold change +Dox/-Dox
[11] = measured here: total cells with miR-34 induction, stronger effect = lower value
[12] = measured here: total cells without miR-34 induction
[13] = MELAS cybrid survival, CellTiter-Glo 48 h, stronger effect = higher value
[14] = Rieske KO mouse fibroblast survival, CellTiter-Glo 72 h

## O=C(Nc1ccc2c(=O)cc(-c3nn[nH]n3)oc2c1)c1ccc(OCCCCc2ccccc2)cc1
[1]
  outcome: inactive
[2]
  outcome: inactive
[3]
  outcome: inactive
[4]
  outcome: inactive
[5]; [9]
  fold change: 0.988 (inactive)
[5]; [10]
  fold change: 0.807
[5]; [11]
  cell count: 7750
[5]; [12]
  cell count: 7840
[6]; [13]
  z-score: -0.481 (inactive)
[6]; [14]
  z-score: -0.277

## C[C@@]1(c2ncncc2F)NC(=O)c2cc(-c3cn[nH]c3)ccc21
[1]
  outcome: inactive
[2]
  outcome: inactive
[7]
  outcome: inactive
[4]
  outcome: inactive

## Cc1nn(C)c(COc2ccc(N3CCN(S(=O)(=O)N(C)C)CC3)cc2)c1-c1cccc2c(CCCOc3cccc4ccccc34)c(C(=O)O)n(CCN3CCOCC3)c12
[1]
  AC50: 14.8 µM (active)
[2]
  AC50: 18.6 µM (active)
[7]
  AC50: 18.6 µM (active)
[4]
  outcome: inactive

## CNCCN(C)Cc1cn[nH]c1-c1ccc(OC2CC(OCCC3CCOCC3)C2)cc1 (stereo unspecified)
[1]
  outcome: inactive
[2]
  outcome: inactive
[7]
  outcome: inactive
[4]
  outcome: inactive

## CCCN1CCN(c2ccc(C(=O)NC3(C(=O)NCC#N)CCCCC3)cc2)CC1
[1]
  outcome: inactive
[2]
  outcome: inactive
[7]
  outcome: inactive
[4]
  outcome: inactive

## COc1ccc2c(C(=S)N(C)CC(=O)O)cccc2c1C(F)(F)F
[1]
  outcome: inactive
[2]
  outcome: inactive
[7]
  outcome: inactive
[4]
  outcome: inactive

## CCn1c(=O)c(-c2ccc(-c3cncc(C)n3)cc2Cl)cc2cnc(NCCC3CCN(C)CC3)nc21
[1]
  outcome: inactive
[2]
  outcome: inactive
[7]
  outcome: inactive
[4]
  IC50: 1.86 µM (active)

## O=C(CCl)Nc1cccc(NC2=NS(=O)(=O)c3ccccc32)c1
[1]
  AC50: 11.8 µM (active)
[2]
  AC50: 9.34 µM (active)
[7]
  AC50: 5.25 µM (active)

## Fc1ccc(-c2nc(-c3ccccc3F)[nH]c2-c2ccncc2)cc1
[1]
  outcome: inactive
[2]
  outcome: inactive
[7]
  outcome: inactive
[4]
  outcome: inactive

## C[N+](C)(C)CC(=O)O
[1]
  outcome: inactive
[2]
  outcome: inactive
[3]
  outcome: inactive
[4]
  outcome: inactive
[8]
  outcome: inactive

## NS(=O)(=O)c1ccc(S(=O)(=O)Nc2cccc3c(Cl)c[nH]c23)cc1
[1]
  AC50: 3.32 µM (active)
[2]
  AC50: 0.934 µM (active)
[7]
  AC50: 1.18 µM (active)

## O=C(c1ccc(NS(=O)(=O)c2cccc3cccnc23)cc1)N1CCN(CC2CC2)CC1
[1]
  outcome: inactive
[2]
  outcome: inactive
[3]
  outcome: inactive
[4]
  outcome: inactive

## CC(=O)Nc1ccc(C(=O)NC(C)(C)C)cc1
[1]
  outcome: inactive
[2]
  outcome: inactive
[7]
  outcome: inactive

## c1cc(-c2cnn3cc(-c4ccc(N5CCNCC5)cc4)cnc23)c2cccnc2c1
[1]
  AC50: 7.42 µM (active)
[2]
  AC50: 6.61 µM (active)
[3]
  AC50: 7.42 µM (active)
[4]
  IC50: 9.34 µM (active)
[5]; [9]
  fold change: 1.02 (inactive)
[5]; [10]
  fold change: 0.321
[5]; [11]
  cell count: 216
[5]; [12]
  cell count: 212
[6]; [13]
  z-score: 1.7 (inactive)
[6]; [14]
  z-score: 0.379

## CS(=O)(=O)c1ccc([C@@H](CC2CCCC2)C(=O)Nc2nccs2)cc1
[1]
  outcome: inactive
[2]
  outcome: inactive
[7]
  outcome: inactive
[4]
  IC50: 13.2 µM (active)

## CNC(=O)c1cccc2cc(Oc3ccnc4cc(OCC5(N)CC5)c(OC)cc34)ccc12
[1]
  AC50: 1.48 µM (active)
[2]
  AC50: 1.32 µM (active)
[3]
  AC50: 1.86 µM (active)
[4]
  IC50: 7.42 µM (active)

## COc1cc(-c2cc(-c3ccc(N4CCNCC4)cc3)cnc2C)cc(OC)c1OC
[1]
  outcome: inactive
[2]
  outcome: inactive
[4]
  outcome: inactive

## CCN(CC)C(=O)Cc1csc(NS(=O)(=O)c2cccc(Cl)c2C)n1
[1]
  outcome: inactive
[3]
  outcome: inactive

## CN[C@@H](C)C(=O)N[C@@H]1C(=O)N(Cc2c(C)ccc3ccccc23)c2ccc(C#N)cc2N(C(C)=O)[C@H]1C
[1]
  outcome: inactive
[2]
  outcome: inactive
[7]
  outcome: inactive
[4]
  outcome: inactive

## CC(C)[C@H]1C(=O)N[C@@H](CCCN=C(N)N)C(=O)NCC(=O)N[C@@H](CC(=O)O)C(=O)N[C@H](Cc2ccccc2)C(=O)N1C
[1]
  outcome: inactive
[2]
  outcome: inactive
[7]
  outcome: inactive
[4]
  outcome: inactive

## CC(C)N(C[C@H]1O[C@@H](n2cnc3c(N)ncnc32)[C@H](O)[C@@H]1O)C1CC(CCc2nc3ccc(C(C)(C)C)cc3[nH]2)C1 (stereo partly specified)
[1]
  outcome: inactive
[2]
  outcome: inactive
[7]
  outcome: inactive
[4]
  outcome: inactive

## CON(C)C(=O)N1N=C(c2cc(F)ccc2F)S[C@@]1(CCCN)c1ccccc1
[1]
  AC50: 0.00525 µM (active)
[3]
  AC50: 0.00934 µM (active)

## Cn1cnc(-c2cc3nccc(Oc4ccc(NC(=S)NC(=O)Cc5ccccc5)cc4F)c3s2)c1
[1]
  AC50: 16.6 µM (active)
[2]
  AC50: 18.6 µM (active)
[4]
  IC50: 4.17 µM (active)
[5]; [9]
  fold change: 0.83 (inactive)
[5]; [10]
  fold change: 1.19
[5]; [11]
  cell count: 3930
[5]; [12]
  cell count: 4730
[6]; [13]
  z-score: -0.555 (inactive)
[6]; [14]
  z-score: -0.0569

## COc1ccc(Cl)c(Nc2nc3ccccc3nc2NS(=O)(=O)c2cccc(NC(=O)C(C)(C)N)c2)c1
[1]
  AC50: 14.8 µM (active)
[3]
  AC50: 10.5 µM (active)

## CC(C)Cc1ccc([C@@H](C)C(=O)NS(C)(=O)=O)cc1
[1]
  outcome: inactive
[2]
  outcome: inactive
[4]
  outcome: inactive

## O=C(Nc1cccc(C(F)(F)F)c1)Nc1cc(S(=O)(=O)NC2CC2)ccc1-c1ccsc1
[1]
  outcome: inactive
[2]
  outcome: inactive
[7]
  outcome: inactive
[4]
  outcome: inactive
[5]; [9]
  fold change: 0.892 (inactive)
[5]; [10]
  fold change: 0.311
[5]; [11]
  cell count: 6420
[5]; [12]
  cell count: 7200
[6]; [13]
  z-score: -0.374 (inactive)
[6]; [14]
  z-score: -0.851

## COc1ncc(Nc2ncc(C(C)N3CCN(S(C)(=O)=O)CC3)cc2-c2nc(C)nc(N)n2)cc1F (stereo unspecified)
[1]
  AC50: 0.934 µM (active)
[3]
  AC50: 0.235 µM (active)

## CC#Cc1cncc(-c2ccc3c(c2)[C@@]2(N=C(C)C(N)=N2)C2(CCC(OC)CC2)C3)c1 (stereo partly specified)
[1]
  outcome: inactive
[2]
  outcome: inactive
[4]
  outcome: inactive

## CCOc1ccccc1N=Nc1c(C)[nH]n(-c2nc(-c3ccccc3)cs2)c1=O
[1]
  outcome: inactive
[2]
  outcome: inactive
[7]
  outcome: inactive
[4]
  outcome: inactive

## Cc1cccc(-c2[nH]ncc2-c2ccc(F)c(-c3cnn(CCO)c3)c2)n1
[1]
  outcome: inactive
[2]
  outcome: inactive
[4]
  IC50: 26.3 µM (active)

## CCN(c1cc(C#CCN2CCOCC2)cc(C(=O)NCc2c(C)cc(C)[nH]c2=O)c1C)C1CCC(N(C)CCOC)CC1 (stereo unspecified)
[1]
  outcome: inactive
[2]
  outcome: inactive
[7]
  outcome: inactive
[4]
  outcome: inactive

## C[C@@H]1CN(CC(=O)N2CC(C)(C)c3ncc(Cc4ccc(F)cc4)cc32)[C@@H](CN2CCOC[C@H]2C)CN1
[1]
  outcome: inactive
[2]
  outcome: inactive
[7]
  outcome: inactive
[4]
  outcome: inactive

## N[C@@H]1CN(c2c(F)cc3c(=O)c(C(=O)O)cn([C@@H]4C[C@@H]4F)c3c2Cl)CC12CC2
[1]
  outcome: inactive
[2]
  outcome: inactive
[7]
  outcome: inactive
[4]
  outcome: inactive
